NPC1 prom act: activators of NPC1 promoter; Huh7 NPC1 promoter luciferase reporter, 24 h; hit rate 2.4% among 320,000; Potency, µM (top dose mostly 9.22 µM), for inactives: top-dose activation, usual class: activators; AID 485313; also: % of control where 0% means no effect; nearly all actives have a fitted effect of over 60% in size
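Stably transfected Huh7 (NPC1 promoter→luciferase), 1500 cells/well in Opti-MEM + 10% FBS, 2 h settle, then compound 24 h at 37 °C. Luminescence after 10 min with Amplite reagent.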
FLuc counter: inhibits or activates purified firefly luciferase, miR-21 counter-screen; hit rate 6.9% among 360,000; purified FLuc, Km substrates, luminescence inhibition; Potency, µM (top dose mostly 57.5 µM), inactives show at the top dose activity change, negative = inhibition, most hits filed as inhibitors; AID 588342; P08659;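 also: plate controls were vehicle for no effect and reference inhibitor for full effect; nearly all actives have a fitted effect of over 55% in size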
Target sequence (P08659 whole entry, looked up): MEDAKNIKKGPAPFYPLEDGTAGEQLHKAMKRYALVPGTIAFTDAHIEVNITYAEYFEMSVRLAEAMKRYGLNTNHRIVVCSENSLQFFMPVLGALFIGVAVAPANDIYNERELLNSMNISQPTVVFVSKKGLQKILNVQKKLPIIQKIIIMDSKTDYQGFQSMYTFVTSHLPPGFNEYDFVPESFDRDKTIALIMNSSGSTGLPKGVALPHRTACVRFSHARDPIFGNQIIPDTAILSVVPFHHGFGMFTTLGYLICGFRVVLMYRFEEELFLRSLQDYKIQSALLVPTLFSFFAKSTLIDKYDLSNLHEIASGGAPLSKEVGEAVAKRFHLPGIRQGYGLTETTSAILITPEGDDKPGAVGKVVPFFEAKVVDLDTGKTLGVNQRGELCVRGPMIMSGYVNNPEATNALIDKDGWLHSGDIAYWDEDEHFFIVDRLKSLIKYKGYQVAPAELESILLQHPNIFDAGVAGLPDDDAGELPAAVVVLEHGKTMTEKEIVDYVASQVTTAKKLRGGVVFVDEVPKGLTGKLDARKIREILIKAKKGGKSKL
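Purified P. pyralis luciferase, 10 nM final, with Km-level 10 uM D-luciferin and 10 uM ATP in 50 mM Tris acetate pH 7.5, 10 mM Mg acetate, 0.01% Tween-20, 0.05% BSA; 6-point qHTS titration about 60 µM downward; luminescence read.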
ELG1 genotox: genotoxicity induction in ELG1-luciferase HEK293T cells; HEK293T ELG1-luciferase reporter, luminescence, 16 h; Potency, µM (titrated, usually from 46 µM), for the others: top-dose activity change, positive = activation, usual class: activators; hit rate 1.3% among 330,000; AID 504466; also: % of control where 0% means no effect; nearly all actives have a fitted effect of over 60% in size
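Genotoxic stress is detected as increased luminescence from luciferase-tagged ELG1 in HEK293T cells, measured with ONE-Glo after a 16 hr treatment at 37 °C.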
Luc counter: counter-screen: inhibitors of Kinase-Glo firefly luciferase | Q27757 | Kinase-Glo luciferase, ATP luminescence, 8 min | Potency, µM (top dose mostly 38.3 µM), for the others: at the top dose activity change, negative = inhibition, actives largely listed as inhibitors | hit rate 0.28% among 200,000 | AID 1379; also: % is scaled to controls: 0 for no effect and ±100 for the full control effect; nearly all actives have a fitted effect of over 60% in size
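Recombinant Kinase-Glo luciferase, 10 uM ATP (linear range), luciferin; imidazole pH 7.2 / KCl / MgCl2 / Tween / BSA buffer; 8 min RT; luminescence.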
Rab9 prom act: Rab9 promoter activation | Huh7 Rab9 promoter-luciferase reporter, luminescence, 24 h | Potency, µM (doses to about 9.22 µM), inactives show top-dose activation, negative = inhibition, actives largely listed as activators | hit rate 2.8% among 320,000 | AID 485297; also: % of control where 0% means no effect; nearly all actives have a fitted effect of over 60% in size
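Rab9 promoter-driven luciferase in stably transfected Huh7 cells; 1500 cells/well rested 2 h, exposed to compound in DMSO for 24 h at 37 °C, 5% CO2. Luminescence read 10 min after adding luciferase reagent at ambient temperature.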
SMN2 splice up: SMN2 splice variant enhancement | HEK293 SMN2-luciferase splicing reporter, luminescence, 30-36 h | hit rate 2.8% among 210,000 | AID 1458 | Potency, µM (series often up to 46.1 µM), for the others: at the highest dose activity change, positive = activation, most hits filed as activators; also: % of control where 0% means no effect; nearly all actives have a fitted effect of over 55% in size
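HEK293 cells carry an SMN2 […]–luciferase reporter in which exon 7 inclusion puts luciferase in frame. Cells were plated 10-12 h before compound addition, then incubated 30-36 h at 37C. ONE-Glo luminescence was read; sodium butyrate at 4.5 mM final served as control.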
* = called active by the depositor; ? = inconclusive; / = not tested or not shown; [ ] = remark or other dose. Most compounds without a hit are left out; they make up all but 7.5% or so of the library. Calls follow the shape of the dose curve; as a rule, active = well fitted curve in the direction sought with a large enough effect; inconclusive = small, poorly fitted or top-dose-only effect, or another doubt; inactive = no such curve, though single readings can be large; an effect the other way counts as inactive or inconclusive. Potency is read from the fitted curve at half-maximal effect.

SMILES | NPC1 prom act | FLuc counter | ELG1 genotox | Luc counter | Rab9 prom act | SMN2 splice up
O=C(Nc1cccc(O)c1)c1cccc(NC(=O)c2cccs2)c1 | 15% | 13µM* | -12% | / | 0% | /
Cc1ccc2oc(-c3ccc(Cl)c(NC(=O)c4ccc(-c5ccccc5[N+](=O)[O-])o4)c3)nc2c1 | / | ? | / | / | / | -9%
Cc1cc(NC(=O)Cc2ccccc2[N+](=O)[O-])no1 | 3% | 0% | -3% | / | 2% | /
C=C(C)Cn1c(SCC(=O)c2ccc(Br)cc2)nc2sc3c(c2c1=O)CCCC3 | / | -1% | / | / | / | 8%
Cc1ccc(CNC(=O)Cn2cc(C(=O)c3ccc(F)cc3)c(=O)c3ccc(C)nc32)cc1 | / | 0% | / | / | / | /
Cc1cc2ncn(CCOc3ccccc3)c2cc1C | ? | 17µM* | ? | -3% | 3.5µM* | -2%
CSc1ccccc1OCc1cc(C(=O)N(C)Cc2ccncn2)no1 | 2µM* | 15µM* | 16µM* | / | 2µM* | /
CN1CCN(C(=O)C2CC(=O)N(c3ccc(Cl)cc3)C2)CC1 (stereo unspecified) | -3% | 0% | -1% | / | 0% | /
C=CCn1c(SCC(=O)NNC(=S)Nc2ccccc2)nnc1-c1ccccc1 | -6% | -1% | 4% | / | -1% | /
Cc1cn2c(N)c(/C=C3\C=Nc4ccccc43)c(=O)nc2s1 | ? | -11% | -7% | / | 27% | /
O=C1c2nc3cc(-c4ccccc4)[nH]n3c(=O)c2CN1Cc1ccccc1 | -2% | -9% | 0% | / | -3% | /
COc1cc(/C=N/NC(=O)c2cccc(NC(=O)c3ccccc3)c2)ccc1O | 16% | 9.5µM* | -8% | / | 20% | /
CC(C)c1ccc(C(C(=O)NC2CCCC2)N(C(=O)c2csnn2)C2CC2)cc1 (stereo unspecified) | -1% | 0% | -1% | / | -4% | /
O=C(N/N=C/c1ccc([N+](=O)[O-])o1)c1cn(-c2ccccc2)nc1-c1ccc(Cl)cc1 | -7% | 2% | 7% | 0% | 3% | -9%
O=C(O)C1CCCCC1C(=O)Nc1ccc2c(c1)OCCO2 (stereo unspecified) | 2% | -8% | 7% | 2% | 3% | -12%
O=Cc1cccc(OC(=O)c2ccc(Cl)cc2Cl)c1 | ? | 17µM* | 12µM* | 0% | ? | ?
COc1ccc(C(=O)Nc2cccc(C(=O)NCc3ccccc3)c2)cc1 | 3% | 12µM* | -5% | -3% | -2% | 1%
O=C1COC(c2ccccc2)=CN1Cc1ccccc1 | 2% | 3% | 0% | / | -1% | /
CCOC(=O)c1ccc(NC(=O)CN2C(=O)C(C)SC(C)C2=O)cc1 (stereo unspecified) | -1% | ? | -2% | 1% | 0% | 8%
COc1ccc(OC)c(NC(=O)CSc2nc3ccccc3c(=O)n2CCNC(C)=O)c1 | -2% | -1% | 0% | 1% | -2% | -5%
CCOc1cc(/C=N/Nc2nn3cnnc3c3ccccc23)ccc1O | 25% | 5.4µM* | 8% | / | 18% | /
COc1ccc(/C=N/NC(=O)c2cccc(S(=O)(=O)N3CCCC3)c2)cc1O | 0% | ? | 0% | / | 0% | /
c1ccc(-n2ncc3c(NCCN4CCOCC4)ncnc32)cc1 | ? | ? | 13µM* | -8% | 11% | /
CC(C)Oc1ccc(C(=O)NCCc2csc(-c3cccc(F)c3)n2)cc1 | / | 24µM* | / | / | / | /
COc1ccccc1C(=O)Nc1ccc(N2CCN(S(C)(=O)=O)CC2)cc1 | 25% | ? | 9.2µM* | -11% | ? | ?
SMILES | NPC1 prom act | FLuc counter | ELG1 genotox | Luc counter | Rab9 prom act | SMN2 splice up
CN(C(=O)c1cc2sccc2n1C)C1CCCCC1 | 4µM* | 13µM* | ? | 1% | 3.2µM* | 13µM*
COC(=O)c1cc(-c2cccc(OC)c2)on1 | -2% | 12µM* | 2% | -4% | -3% | -11%
O=c1c(-c2cccs2)nc2cncnc2n1C1CC1 | / | / | / | -5% | / | 0%
Cc1nn(-c2ccc(F)cc2)c(Cl)c1/C=N/NC(=O)c1ccc(O)cc1 | 2% | 19µM* | -3% | 0% | 0% | 9%
COc1ccc2c(CC(=O)Nc3nc(C)cs3)coc2c1 | 10% | 24µM* | -3% | -4% | ? | -3%
O=C1OC2(CCCCC2)OC(=O)C1=CNc1ccc2c(c1)OCO2 | 8% | ? | 5% | -2% | 0% | 11%
Cc1ccccc1C(=O)NNC(=O)CSc1nc(-c2ccccc2)cc(=O)[nH]1 | 11% | 11µM* | 6% | -2% | 20% | 5%
CCOc1cccc(/C=C(/C#N)c2nc3ccccc3[nH]2)c1OCC(=O)O | -5% | ? | 0% | / | 0% | /
Cc1cc(C(=O)Nc2sc3c(c2C#N)CCC(C)C3)cs1 (stereo unspecified) | 1.3µM* | ? | 4.6µM* | 5% | 0.56µM* | 4µM*
Cc1ccc(Nc2nnc(SCC(=O)Nc3cccc(S(=O)(=O)NC4=NCCCCC4)c3)s2)cc1 | 11% | 1.9µM* | 5% | -2% | 1% | 12%
COc1ccc(-c2cc(C(=O)N3CCCCCC3)c3ccccc3n2)cc1 | 0% | 6.7µM* | -1% | / | 0% | /
CCOC(=O)C1CCCN(C(=O)c2cc(-c3ccc(C)cc3)on2)C1 (stereo unspecified) | ? | 12µM* | ? | 8% | 0.89µM* | ?
N=C(N)SCCSC(=N)N | / | / | / | -7%[7.66 µM] | / | -14%[9.22 µM]
O=C(O)c1cccc(NC(=O)c2ccc(CN3C(=O)c4ccccc4C3=O)cc2)c1 | 2% | 12µM* | 0% | / | 8% | /
CCCCN1C(=O)C(O)(CC(=O)c2ccc(CC)cc2)c2cc(Br)ccc21 (stereo unspecified) | / | -9% | / | / | / | -13%
CCCC(=O)Nc1cc(-c2nc3cccnc3s2)ccc1C | / | 9.5µM* | / | / | / | /
COc1ccc2c(=O)c3c(=O)n(Cc4ccco4)c(-c4ccco4)nc3oc2c1 | 2% | ? | 5% | -10% | -3% | -9%
Cc1nc(CN(C)C(=O)c2cc(COc3c(F)cccc3F)on2)cs1 | 0% | -11% | 1% | 3% | -4% | /
CC1CCc2sc(C(=O)Nc3ccc(N4CCOCC4)cc3)cc2C1 (stereo unspecified) | 5% | ? | -7% | -1% | -2% | -27%
CCOP(=O)(OCC)/C(=N/OC(=O)c1ccc(Cl)cc1Cl)C(N)=O | -11% | -18% | 1% | / | -4% | /
CC(C)c1ccc(C(=O)CSc2n[nH]c(-c3ccncc3)n2)cc1 | 3% | 15µM* | -1% | 11% | 3% | 33%
COc1cccc(-c2cc(C(=O)O)no2)c1 | -1% | ? | -2% | 16% | -2% | -2%
Cc1ccc(CNC(=O)Cn2c(=O)n(-c3ccc(C)c(F)c3)c(=O)c3sc4ccccc4c32)cc1 | / | -2% | / | / | / | 3%
COc1ccc(C(=O)NCc2ccc(-c3nc4ccccc4s3)cc2)cc1 | 24% | 2.4µM* | -1% | -1% | 22% | -6%
